In the library only some 21% were active in any assay of this set; here they are far more common.
Pf growth 48h – P. falciparum growth inhibition at 48 hours (one generation) | P. falciparum luciferase growth in erythrocytes, 48 h | Potency, µM (titrated, usually from 28.7 µM), actives largely listed as inhibitors | 5.9% of 310,000 active | AID 504832
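Growth was read as firefly luciferase luminescence after a 48 h, 37 C, 5% CO2 exposure of compounds to reporter-bearing P. falciparum cultures (0.1% parasitemia, 2% hematocrit final) in Albumax-supplemented RPMI 1640.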
Cycloheximide cs – counter-screen for Shiga toxin inhibitors: cycloheximide protein synthesis inhibition; AID 2314; 12% of 300,000 active; max response, %; cell reporter, cycloheximide protein synthesis inhibition counterscreen; in the data active means max response mostly above about 13%, no sharp cut-off; inactive means mostly below about 14%; further: read at 38.3 µM for the half of the compounds with a filed dose
Shiga toxin inh – blocks Shiga toxin action in Vero cells; AID 2315; 9.2% of 290,000 active; Vero cells, Shiga toxin protein synthesis inhibition reporter; inhibition, % at 38.7 µM; in the data active means inhibition mostly above about 28%, no sharp cut-off; inactive means mostly below about 43%
Pf growth 96h – inhibits malaria parasite growth, 96 h | P. falciparum luciferase reporter growth, 96 h | Potency, µM (highest dose often 28.7 µM), most hits filed as inhibitors | 6.9% of 320,000 active | AID 504834
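Delayed-death screen, second-generation endpoint: infected erythrocytes, 2% hematocrit, 0.05% parasitemia final; 96 hours at 37 C, 5% CO2; luciferase detection reagent; luminescence decrease equals reduced growth.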
A number is an active result; [ ] = dose if it differs, or a comment. Unless noted, the call rests on the fitted dose curve; in most records, active means well fitted inhibition curve with a large enough effect; inconclusive means small, poorly fitted or top-dose-only effect, or another doubt; inactive means no such curve, though single readings can be large or run the other way.

For CC(Nc1nc(-c2ccc3c(c2)NC(=O)CO3)cs1)c1ccccc1 (stereo not drawn) the results were Pf growth 48h inactive, Cycloheximide cs 18, Shiga toxin inh inactive and Pf growth 96h inconclusive.
`c1ccc(CNc2ncnc3c2cnn3Cc2ccccc2)cc1` gave Pf growth 48h inconclusive, Cycloheximide cs inactive, Shiga toxin inh inactive and Pf growth 96h inconclusive.
`CCn1ccc(C(=O)Nc2ccsc2C(=O)OC)n1` gave Pf growth 48h inactive, Cycloheximide cs inactive, Shiga toxin inh inactive and Pf growth 96h inactive.
`COc1ccc(C(C)=O)cc1CSc1nnc(Nc2c(C)cccc2C)s1` gave Pf growth 48h inconclusive, Cycloheximide cs inactive, Shiga toxin inh inactive and Pf growth 96h 9.3µM.
`Oc1ccccc1N1CCN(C(=S)Nc2ccc(SC(F)F)cc2)CC1` gave Pf growth 48h inactive, Cycloheximide cs inactive, Shiga toxin inh inactive and Pf growth 96h inactive.
`CC(C)=CC(=O)Nc1nnc(C)s1` gave Pf growth 48h inactive, Cycloheximide cs 16, Shiga toxin inh 25 and Pf growth 96h inactive.
Cc1ccc(C2CN(CCC(N)=O)C(=O)CO2)cc1 (stereo not drawn) was read as Pf growth 48h inactive and Pf growth 96h inactive.
Screening O=C(Nc1ccc(Cl)cc1)OCc1ccccn1 returned Pf growth 48h inactive, Cycloheximide cs 29, Shiga toxin inh 78 and Pf growth 96h inactive.
`Cc1ccccc1-c1nnc(SCc2ccccc2)o1` gave Pf growth 48h inactive, Cycloheximide cs 32, Shiga toxin inh 84 and Pf growth 96h inactive.
CCCN(CCC)c1nc(C#N)nc(N(CCC)CCC)n1 was read as Pf growth 48h 12µM, Cycloheximide cs inactive, Shiga toxin inh inactive and Pf growth 96h 8.3µM.
CCOC(=O)CNC(=O)C1(/C=C/c2ccccc2)CC(=O)N1c1ccc(OC)cc1 (stereo not drawn) was read as Pf growth 48h 10µM, Cycloheximide cs inactive, Shiga toxin inh inactive and Pf growth 96h inconclusive.
For Cc1ccc(C)c(OCC(=O)Nc2ccccc2C(=O)N2CCOCC2)c1 the results were Pf growth 48h inconclusive, Cycloheximide cs inactive, Shiga toxin inh inactive and Pf growth 96h inactive.
Screening CN(CC(=O)Nc1ccc(F)c(F)c1F)C(=O)c1ccc(-n2cncn2)c([N+](=O)[O-])c1 returned Pf growth 48h inactive and Pf growth 96h inactive.
For CC1CCCCC1NC(=O)CCNS(=O)(=O)c1cc(Br)cnc1N (stereo not drawn) the results were Pf growth 48h inactive, Cycloheximide cs inactive, Shiga toxin inh inactive and Pf growth 96h inactive.
COc1ccc(N2CC(C(=O)Nc3ccccc3C(=O)NC3CC3)CC2=O)cc1 (stereo not drawn) was read as Pf growth 48h inactive, Cycloheximide cs inactive, Shiga toxin inh inactive and Pf growth 96h inactive.
`COc1ccc(CNC(=O)COc2ccc(Br)c(C)c2)cc1` gave Pf growth 48h inactive[0.00184 µM], Cycloheximide cs inactive, Shiga toxin inh inactive and Pf growth 96h inactive.
Screening O=C(c1ccco1)N1CCN(C(c2ccccc2Cl)c2nnnn2CC2CCCO2)CC1 (stereo not drawn) returned Pf growth 48h inconclusive, Cycloheximide cs inactive, Shiga toxin inh inactive and Pf growth 96h inactive.
Screening COc1ccc2[nH]c(=O)c(CN(Cc3ccc(C)cc3)Cc3nnnn3CC3CCCO3)cc2c1 (stereo not drawn) returned Pf growth 48h inconclusive, Cycloheximide cs 40, Shiga toxin inh 40 and Pf growth 96h 8.3µM.
Screening CCn1c(=O)cc(SCC(=O)NCc2ccco2)c2ccccc21 returned Pf growth 48h inactive, Cycloheximide cs inactive, Shiga toxin inh inactive and Pf growth 96h inconclusive.
Cc1ccc(-c2cc(-c3ccccc3O)nc(N/N=C/c3cccnc3)n2)cc1 was read as Pf growth 48h inconclusive, Cycloheximide cs inactive, Shiga toxin inh inactive and Pf growth 96h 0.0294µM.
For COc1ccc(OC)c(C2CC(c3ccccc3)=NN2C(=S)Nc2ccccc2)c1 (stereo not drawn) the results were Pf growth 48h 2.33µM, Cycloheximide cs inactive, Shiga toxin inh inactive and Pf growth 96h inconclusive.
For COc1ccc(OC)c(CN2CCCC(CO)C2)c1 (stereo not drawn) the results were Cycloheximide cs inactive, Shiga toxin inh inactive and Pf growth 96h inactive.
Cc1cc(C)c2nc(N(CCCN(C)C)C(=O)c3ccc(S(=O)(=O)N4CCCCCC4)cc3)sc2c1 was read as Pf growth 48h 9.3µM and Pf growth 96h 12µM.
For CN(c1ccc(C(=O)NCCc2ccccc2)cc1)S(C)(=O)=O the results were Cycloheximide cs 21, Shiga toxin inh 68 and Pf growth 96h inactive.
For Cc1ccc(NC(=O)c2ccco2)c(NC(=O)c2ccc(Cl)cc2)c1 the results were Pf growth 48h inactive, Cycloheximide cs inactive, Shiga toxin inh inactive and Pf growth 96h inactive.
`CCOc1ccccc1N1CCN(c2nc3ccccc3nc2C(C#N)C(=O)OC)CC1` (stereo not drawn) gave Pf growth 48h inconclusive, Cycloheximide cs inactive, Shiga toxin inh inactive and Pf growth 96h inconclusive.
Screening CCOc1ccc(C(CC(=O)O)NC(=O)C(c2ccccc2)c2ccccc2)cc1OC (stereo not drawn) returned Pf growth 48h inconclusive and Pf growth 96h inactive.
O=C(CSc1ccc(-c2cccs2)nn1)NCCc1ccccc1 was read as Pf growth 48h inactive, Cycloheximide cs inactive, Shiga toxin inh inactive and Pf growth 96h 2.9µM.
CC1(C)CC(=O)c2sc(NC(=O)c3ccccc3)nc2C1 was read as Pf growth 48h inactive, Cycloheximide cs 33, Shiga toxin inh 75 and Pf growth 96h inactive.
For COc1ccc(CSc2nc(C)cc(=O)[nH]2)cc1 the results were Pf growth 48h inactive, Cycloheximide cs inactive, Shiga toxin inh inactive and Pf growth 96h 4.7µM.
`CC1CCCN(S(=O)(=O)c2ccc(C(=O)Nc3nnc(-c4ccco4)o3)cc2)C1` (stereo not drawn) gave Pf growth 48h 11.7µM, Cycloheximide cs inactive, Shiga toxin inh inactive and Pf growth 96h inconclusive.
Cn1cc(C=O)c(-c2ccc3c(c2)OCCCO3)n1 was read as Pf growth 48h inactive, Cycloheximide cs 44, Shiga toxin inh 83 and Pf growth 96h inactive.
`COc1ccc(Cl)cc1C(=O)Nc1cccc2ncccc12` gave Pf growth 48h inconclusive, Cycloheximide cs inactive and Pf growth 96h 0.23µM.
For Cc1cc(=O)oc(C)c1C(=O)OCC(=O)c1ccc(Br)cc1 the results were Pf growth 48h inactive, Cycloheximide cs 24.2, Shiga toxin inh 70.2 and Pf growth 96h inconclusive.
`Cc1c(NC(=S)NC(=O)c2ccccc2Cl)c(=O)n(-c2ccccc2)n1C` gave Pf growth 48h inactive, Cycloheximide cs inactive, Shiga toxin inh inactive and Pf growth 96h inactive.
Oc1ccc(Br)cc1C1C=C(c2ccc3c(c2)OCO3)NC(c2ccc(F)c(Br)c2)N1 (stereo not drawn) was read as Cycloheximide cs 54 and Shiga toxin inh 93.
Screening Clc1ccc(/C=C/c2nc3ccccc3[nH]2)cc1 returned Pf growth 48h inactive, Cycloheximide cs inactive, Shiga toxin inh inactive and Pf growth 96h inactive.
`Cc1ccc(NC(=O)CSCC(=O)Nc2ccccc2C(=O)NC2CC2)cc1` gave Pf growth 48h inactive and Pf growth 96h inactive.
O=C(O)CSc1ncnc2sc3c(c12)CCCC3 was read as Pf growth 48h inactive, Cycloheximide cs inactive, Shiga toxin inh inactive and Pf growth 96h inactive.
O=C(COc1ccccc1Cl)Nc1ccc(N2CCN(C(=O)c3ccccc3)CC2)cc1 was read as Pf growth 48h inconclusive, Cycloheximide cs inactive, Shiga toxin inh inactive and Pf growth 96h inactive.
